# Screening data from PubChem.
# HT1080 IDH1KD tx = qHTS for induction of synthetic lethality in tumor cells producing 2HG: qHTS for the HT-1080-IDH1KD cell line | 360,000 compounds, 2% hits | HT-1080 IDH1 knockdown viability, ATP luminescence, 48 h | Potency, µM (series often up to 46.1 µM), inactives show top-dose activity, negative = toxicity, most hits filed as cytotoxic | AID 686971, 2013;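 further: potency means the concentration at half of the fitted maximal effect; 0% = DMSO wells and -100% = cell-free medium wells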
#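 Cytotoxicity counter-line: IDH1KD HT-1080, 48 h, CellTiter-Glo. Curves classed by r2, magnitude and activity.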
# IL1B secr inh = qHTS for Inhibitors of Inflammasome Signaling: IL-1-beta AlphaLISA Primary Screen. THP-1 LPS/ATP IL-1B secretion, AlphaLISA, 16 h; hits give low values. activity change, % at 57.5 µM. 360,000 compounds, 4.7% hits; in the data active means activity change below about -50%; inconclusive means mostly about -30% to -49%
#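 Secreted IL-1B measured by AlphaLISA bead assay after 16 h compound exposure of THP-1 cells; compounds (final up to 57.5 uM) added 1 h before LPS (250 ng/mL) and ATP (1.25 mM) stimulation; lower signal means less secretion.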
# HT1080-NT tox = qHTS for induction of synthetic lethality in tumor cells producing 2HG: qHTS for the HT-1080-NT fibrosarcoma cell line | AID 686970, 2013 | Potency, µM (top dose mostly 46.1 µM), for inactives: top-dose activity, negative = less viability, usual class: cytotoxic | 360,000 compounds, 1.6% hits | HT-1080-NT fibrosarcoma viability, CellTiter-Glo ATP luminescence, 48 h;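 further: NT is the 2HG producing partner of a matched IDH1 knockdown line; potency means the concentration at half of the fitted maximal effect; 0% = DMSO-treated cells and -100% = media-only wells without cells; nearly all actives have a fitted effect of over 55% in size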
#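 HT-1080-NT fibrosarcoma cells (2HG-overproducing), 750 cells/well in RPMI with 5% FBS, dosed after 2 h and incubated 48 h at 37C. CellTiter-Glo luminescence normalized to DMSO and no-cell wells; concentration-response curves fitted and classed.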
# TDP1 cell noCPT = qHTS for Inhibitors of human tyrosyl-DNA phosphodiesterase 1 (TDP1): qHTS in cells in absence of CPT; DT40 Tdp1-/- hTDP1 cells, no CPT, ATP luminescence, 48 h; Potency, µM (titrated, usually from 46.2 µM), without a hit: at the top dose activity change, negative = growth inhibition, most hits filed as inhibitors; 420,000 compounds, 15% hits; further: potency means the concentration at half of the fitted maximal effect; nearly all actives have a fitted effect of over 55% in size
#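 Growth of hTDP1-complemented DT40 Tdp1-knockout cells is measured by ATP luminescence after at least 48 hr compound exposure at 37 °C, with DMSO substituting for the 20 nM CPT used in the parallel screen.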
# TDP1 cell CPT = qHTS for Inhibitors of human tyrosyl-DNA phosphodiesterase 1 (TDP1): qHTS in cells in presence of CPT; chicken DT40 Tdp1-/-;hTDP1 cells + 20 nM CPT, ATP luminescence, 48 h; Potency, µM (titrated, usually from 46.2 µM), for the others: at the highest dose activity change, negative = growth inhibition, hits mostly inhibitors; 420,000 compounds, 12% hits; further: potency means the concentration at half of the fitted maximal effect; nearly all actives have a fitted effect of over 55% in size
#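 Chicken DT40 Tdp1-/- cells stably complemented with human TDP1 were seeded at 400 cells/well in medium containing 20 nM camptothecin, exposed to pin-transferred compounds, and grown at 37 °C for at least 48 hr. Viability was read as ATP luminescence.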
# ELG1 DNA repair = qHTS screen for small molecules that inhibit ELG1-dependent DNA repair in human embryonic kidney (HEK293T) cells expressing luciferase-tagged ELG1. HEK293T ELG1-luciferase reporter, luminescence, 16 h; DNA damage induced by 5-fluorouridine. Potency, µM (highest dose often 46.1 µM), for the others: top-dose activity change, negative = inhibition, usual class: inhibitors. 330,000 compounds, 2.3% hits; further: potency means the concentration at half of the fitted maximal effect; nearly all actives have a fitted effect of over 55% in size
#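 Luminescence from the luciferase reporter, measured 30 min after ONE-Glo reagent at room temperature, was the read-out. Beforehand, 2,000 cells per well were exposed for 16 hr at 37 °C to 5-fluorouridine together with compound or vehicle.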
# The depositor's hits bear a star; i = inactive; ? = inconclusive; . = no result shown; [ ] = remark or other dose. This is a sample that favours compounds with a hit; in the whole collection about 19% have one here. Unless noted, the call rests on the fitted dose curve; in most records, active means well fitted curve in the direction sought with a large enough effect; inconclusive means small, poorly fitted or top-dose-only effect, or another doubt; inactive means no such curve, though single readings can be large; an effect the other way counts as inactive or inconclusive. Unless noted, on the % scale 0 is the no-effect control and ±100 the full control effect.
SMILES,HT1080 IDH1KD tx,IL1B secr inh,HT1080-NT tox,TDP1 cell noCPT,TDP1 cell CPT,ELG1 DNA repair
O=C(Cc1ccc(NC(=O)C2CCN(C(=O)C3CCCCC3)CC2)cc1)Nc1cccc(C(=O)N2CCCCC2)c1,-3%,-3,0%,-25%,-13%,.
Cc1csc(NC(=O)c2cc(-c3ccccc3)nc3ccccc23)n1,-24%,.,-23%,15µM*,?,?
CCOc1ccc(NS(=O)(=O)c2csc(C(N)=O)c2)cc1,0%,-17,-3%,?,?,?
COc1ccccc1N1CCN(c2nc3ccccc3nc2C(C#N)C(=O)OC(C)C)CC1 (stereo unspecified),-2%,-5,-3%,21µM*,?,?
COCCN(C(=O)C1CC(=O)N(Cc2ccc(C)cc2)C1)c1c(N)n(CC(C)C)c(=O)[nH]c1=O (stereo unspecified),?,72,-26%,21%,?,-9%
c1ccc(CNc2ncnc3scc(-c4cccs4)c23)nc1,-1%,?,-1%,9.2µM*,10µM*,8.2µM*
COc1ccc(C(=O)N2CCCC(CCC(=O)N3CCN(c4ccccn4)CC3)C2)cc1 (stereo unspecified),-5%,i,-3%,?,-15%,-19%
COc1cccc(NC(=O)NCc2ccccc2Cl)c1,8%,-8,-2%,-31%,-13%,.
COc1cccc(Nc2c3c(nc4c(-c5ccccc5)c(C)nn24)CCC3)c1,-5%,1,14%,13µM*,6%,?
O=C(NC(=S)Nc1ccc(NC(=O)c2cccs2)cc1)c1cc2ccccc2o1,18µM*,8,21µM*,?,13µM*,3%
CCc1ccc(CNC(=O)C2COc3ccccc3C2)cc1 (stereo unspecified),.,.,.,1%,-7%,.
Cc1ccc(CSc2nc3ccc(NC(=O)CC(C)C)cc3s2)cc1,.,.,.,?,-4%,.
COc1ccccc1N1CCN(c2ncnc3c2oc2ccccc23)CC1,?,35,?,5.2µM*,3.7µM*,?
CCOc1ccc(C(=O)/C=C/c2cc(OC)c(OC)c(OC)c2)cc1,16µM*,-94*,?,8.2µM*,10µM*,?
N#C/C(C(=O)N1CCOCC1)=c1/s/c(=C\c2ccccn2)c(=O)n1-c1ccccc1,-1%,4,9%,3%,4%,7%
COc1ccc(CCNc2nc3ccccc3n3cnnc23)cc1OC,8%,-4,13%,?,-26%,?
Cc1nn(Cc2ccc(C(=O)Nc3ccc(C(=O)OC(C)C)cc3)o2)c(C)c1Cl,?,0,?,?,?,18µM*
Cc1ccc(N2C(=O)CC(c3ccccc3F)C3=C2COC3=O)cc1Cl (stereo unspecified),.,.,.,-13%,4%,.
COc1ccc(N2CCN(CCNC(=O)Nc3ccc(C)c(Cl)c3)CC2)cc1,?,-30,-23%,16µM*,23µM*,-22%
COc1ccc(-c2cn3cccnc3n2)cc1NC(=O)Cc1ccccc1,.,.,.,?,-27%,.
CC(C)NC(=O)C(=O)Nc1cc2c3c(c1)C(C)C(=O)N3CCC2 (stereo unspecified),13%,0,6%,2%,-9%,?
